# Experimental data: PubChem BioAssay AID623877 (Johns Hopkins Ion Channel Center, 2012)
# Hit rate of the full screen: of about 340,000 compounds, about 1,000 (0.29%) were called active. The sample holds actives, similar compounds and a random draw of the others, so the mix is not that of the screen.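 Rule for the calls: active = fluorescence-ratio B-score plate-corrected deviation score at least 3 library SD below zero, with starting fluorescence score within 5 deviations; inactive = the rest.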
# Biological target: Anoctamin-1 (Mus musculus) (UniProt Q8BHY3)
# Sequence (Q8BHY3 whole entry, looked up): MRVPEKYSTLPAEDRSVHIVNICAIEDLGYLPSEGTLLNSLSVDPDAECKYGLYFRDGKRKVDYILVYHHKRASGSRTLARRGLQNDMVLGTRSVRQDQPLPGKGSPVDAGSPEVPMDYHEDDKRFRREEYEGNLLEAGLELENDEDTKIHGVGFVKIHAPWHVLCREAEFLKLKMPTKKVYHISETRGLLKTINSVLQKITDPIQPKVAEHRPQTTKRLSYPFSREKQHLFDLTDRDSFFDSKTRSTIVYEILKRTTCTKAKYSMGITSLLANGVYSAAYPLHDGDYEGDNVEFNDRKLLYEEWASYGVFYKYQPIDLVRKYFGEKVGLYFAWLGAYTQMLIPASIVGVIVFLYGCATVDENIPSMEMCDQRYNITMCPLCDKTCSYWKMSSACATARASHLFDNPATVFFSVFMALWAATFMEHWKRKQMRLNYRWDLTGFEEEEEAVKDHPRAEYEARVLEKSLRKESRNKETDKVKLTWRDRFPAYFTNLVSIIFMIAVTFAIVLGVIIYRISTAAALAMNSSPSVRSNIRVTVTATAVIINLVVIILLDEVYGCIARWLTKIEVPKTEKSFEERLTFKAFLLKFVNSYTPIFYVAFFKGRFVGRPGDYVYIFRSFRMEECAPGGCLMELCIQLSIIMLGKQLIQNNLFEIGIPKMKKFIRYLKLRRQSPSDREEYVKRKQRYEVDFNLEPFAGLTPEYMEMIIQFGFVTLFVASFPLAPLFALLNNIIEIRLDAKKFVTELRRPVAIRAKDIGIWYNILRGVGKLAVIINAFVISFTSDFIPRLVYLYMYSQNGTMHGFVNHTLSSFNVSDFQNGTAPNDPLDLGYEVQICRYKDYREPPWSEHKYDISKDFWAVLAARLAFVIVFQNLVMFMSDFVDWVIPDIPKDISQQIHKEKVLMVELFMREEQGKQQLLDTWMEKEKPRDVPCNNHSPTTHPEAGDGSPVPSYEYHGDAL
# Test: TMEM16A chloride channel activators or potentiators, primary screen, cell-based, HTS (AID 623877);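 for B-score: channel opened by trigger with iodide after compound preincubation; score built on the fluorescence ratio of max minus min over baseline; more negative score means more quench and so TMEM16A activation or potentiation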
# Settings: HEK293 TMEM16A/YFP-H148Q/I152L, iodide quench fluorescence, at 10 µM; stronger effect = lower value
row,SMILES,B-score
1,CCc1ccc(-c2cc(C)no2)cc1S(=O)(=O)NCCc1ccc(S(N)(=O)=O)cc1,-4.67 (active)
2,CC1C(=O)NC(=O)C1c1ccccc1 (centres undefined),inactive
3,COc1ccc(N(CCC(=O)NCCc2ccccc2)S(=O)(=O)c2ccc(C)cc2C)cc1,inactive
4,O=C(CC(O)(C(F)(F)F)C(F)(F)F)Nc1ccc(Cl)c(Cl)c1,-12.9 (active)
5,CCOc1ccccc1NC(=S)NC(=O)CCc1ccccc1,inactive
6,O=C(c1ccc2c(c1)N(Cc1ccc(F)cc1)C(=O)c1ccccc1S2(=O)=O)N1CCN(c2ccccn2)CC1,-4.74 (active)
7,COc1ccc(CNC(=O)CN(Cc2ccc(Cl)cc2)S(C)(=O)=O)cc1,inactive
8,COc1ccc(/C=C/CN2CCN(Cc3ccc(C)cc3)C(CCO)C2)cc1 (centres undefined),inactive
9,O=C(CN1CCN(c2ccccc2O)CC1)NC(=O)NCc1ccccc1,inactive
10,CC(C)N(Cc1nnc(-c2ccc(Cl)cc2)o1)C(=O)C1=COCCO1,inactive
11,O=C(NNC(=S)NC(=O)c1cn(-c2ccccc2)nc1-c1ccccc1)c1ccncc1,-5.25 (active)
12,O=C(O)C1CCN(C(=O)c2cc(F)cc3c2OCOC3)CC1,inactive
13,Cc1cc(=O)n2nc(N3CCCC(C(=O)NCc4ccc(Cl)cc4)C3)sc2n1 (centres undefined),inactive
14,COc1cccc(NC(=O)CN(C)C(=O)c2cc(C3CC3)nn2-c2ccccc2)c1,inactive
15,Oc1c(Cl)cc(Cl)c(Cl)c1Cc1c(O)c(Cl)cc(Cl)c1Cl,-5.49 (active)
16,O=C(CN1CCCSc2ccccc21)N1CCN(S(=O)(=O)c2ccccc2)CC1,inactive
17,COc1ccccc1N1CCN(CC(=O)Nc2ccnn2C2CCCC2)CC1,inactive
18,C=CC(COCc1ccccc1)N(Cc1ccccc1)S(=O)(=O)c1ccccc1Br (centres undefined),-4.97 (active)
19,CN(C(=O)c1cccc(NC(=O)Cc2ccc(NC(=O)C3CCCN(C(=O)C4CCCC4)C3)cc2)c1)C1CCC1 (centres undefined),inactive
20,CCCOC(=O)CC1C(=O)NCCN1Cc1ccc(F)cc1 (centres undefined),inactive
21,O=C(NCCCN1CCN(c2ccccc2F)CC1)C1CCC(=O)N1C1CCCCC1 (centres undefined),inactive
22,CCn1c(SCC(=O)Nc2ccc3c(c2)OCCO3)nnc1-c1ccncc1,inactive
23,O=c1[nH]c(=S)[nH]c(O)c1/C=C1\C=Nc2ccccc21,inactive
24,O=C(c1ccc(Cl)c(S(=O)(=O)N2CCCCC2)c1)N1CCCCCC1,inactive
25,Cc1ccc(S(=O)(=O)N2CCOCC2)cc1C(=O)Nc1ccccc1N1CCCC1,inactive

row,SMILES,B-score
1,C=CC[C@H](CC(=O)N(CCO)Cc1ccccc1)C(=O)N[C@@H](COC(=O)[C@@H](CC=C)Cc1ccc(F)cc1)Cc1ccccc1,inactive
2,CCCOc1ccc(Cn2c(O)cc(=O)[nH]c2=O)cc1,inactive
3,CC(C)[C@H](NC(=O)OCc1ccccc1)C(=O)OCc1ccccc1,inactive
4,Nc1ccc2c(c1)C(=Cc1cccnc1)c1ccccc1-2,inactive
5,CC(OC(=O)CCCc1c[nH]c2ccccc12)C(=O)Nc1ccc(S(N)(=O)=O)cc1 (centres undefined),inactive
6,CCCCNCc1ccc(SC)cc1,inactive
7,CCCCC(=O)NNC(=S)NC(=O)C(c1ccccc1)c1ccccc1,-5.16 (active)
8,Cc1ccc(NC(=O)CSc2nc(CSc3ccc(C)cc3)cc(=O)[nH]2)cc1,-12.6 (active)
9,Cc1nc2cccnc2nc1C,inactive
10,CCOC(=O)CSc1nnc(CNC(=O)Cc2ccccc2)n1-c1ccccc1OC,inactive
11,C#CCOCCOCCOCCNc1nc(N2CCN(C(=O)[C@H](C(C)C)n3cc(CCO)nn3)CC2)nc(N2CCN(C(=O)[C@H]([C@@H](C)CC)n3cc(CCCN=C(N)N)nn3)CC2)n1,inactive
12,CCOc1ccccc1-n1c(SCC(=O)NCc2ccco2)nnc1-c1ccncc1,inactive
13,COc1ccc(CN2C(=O)C(C)S/C2=N/N=C/c2ccco2)cc1 (centres undefined),inactive
14,COc1cc(NC(=O)c2ccccc2)c(OC)cc1NC(=O)Cc1ccccc1,inactive
15,CCN(CC)S(=O)(=O)c1ccc(NC(=O)c2cccnc2Cl)c(NC(=O)c2cccnc2Cl)c1,-8.41 (active)
16,Cc1cc(=O)[nH]c(SCC(=O)Nc2ccc(Br)cc2)n1,inactive
17,COc1ccc(CCCc2nnc(SCc3nc4ccccc4c(=O)[nH]3)n2C)cc1,inactive
18,O=C(NCc1ccco1)C1CCCN(S(=O)(=O)c2cnc[nH]2)C1 (centres undefined),-16.8 (active)
19,CCN(CC)S(=O)(=O)c1ccc(NC(=O)c2cnc(C)cn2)cc1,inactive
20,Nn1c(SCC(=O)NC2CCCC2)nnc1-c1ccccc1F,-15.8 (active)
21,COc1cc(C(=O)Nc2oc(-c3ccccc3)c(-c3ccccc3)c2C#N)cc(OC)c1OC,inactive
22,Cc1cc(S(=O)(=O)NCC(C)C)ccc1OCC(=O)NC1CC1,inactive
23,CCCCCC(=O)NC(=S)NNC(=O)c1ccc([N+](=O)[O-])cc1,inactive
24,O=C(CSc1ccccn1)N1CCN(S(=O)(=O)c2ccc(Cl)cc2)CC1,inactive
25,COc1ccc(-c2cc(C(=O)N3CCN(c4ccc(F)cc4)CC3)no2)cc1,inactive

row,SMILES,B-score
1,Cc1cc(OC(=O)c2ccc(Cl)cc2)cc(=O)n1C,inactive
2,O=C(CCl)N(Cc1cccc([N+](=O)[O-])c1)c1cccc(Cl)c1,inactive
3,O=C(Cc1ccc(Br)cc1)NCCN1CCOCC1,inactive
4,CCC(C)n1[nH]c(=O)c2c(C)cc(C)nc21 (centres undefined),-6.98 (active)
5,COc1ccc(Nc2nc(-c3cccnc3)nc3ccccc23)cn1,-6.47 (active)
6,CCOC(=O)CNC(=O)CN1C(=O)CCSc2ccccc21,inactive
7,COc1ccc(-c2onc3ccc(C(C)=O)cc23)cc1,-5.14 (active)
8,COC(=O)Cc1c(-c2[nH]c3ccccc3c2CC(=O)OC)[nH]c2ccccc12,inactive
9,Cn1c(=O)c([N+](=O)[O-])c(Oc2ccccc2)c2ccccc21,-29 (active)
10,C=CC(COCc1ccccc1)N(CC(=O)OC)S(=O)(=O)c1cc(Br)ccc1OC (centres undefined),inactive
11,O=C(c1c(F)cccc1Cl)N1CCN(c2ccccn2)CC1,inactive
12,COc1ccc(NC(=O)C2C3C=CC(C3)C2C(=O)NCc2ccccn2)c(OC)c1 (centres undefined),inactive
13,O=C(COC(=O)c1ccncc1)Nc1ccc2c(c1)OCO2,inactive
14,Cc1ccc2c(c1)-c1c(ssc1=S)C(C)(C)N2C(=O)CN1C(=O)c2ccccc2C1=O,inactive
15,Cc1ccc(C(=O)NC(=S)NCc2cccnc2)cc1,inactive
16,COc1cc(NC(=S)NCc2ccc(S(N)(=O)=O)cc2)cc(OC)c1,inactive
17,C=CCCN(Cc1ccccc1)S(=O)(=O)c1ccccc1Br,inactive
18,S=c1nc2ccccc2c2nc(-c3cccnc3)[nH]n12,inactive
19,CCN(CC)CCOc1ccc2c(c1)C(=NNC(=O)c1ccccn1)c1cc(OCCN(CC)CC)ccc1-2,inactive
20,CCOC(=O)c1cc(NC(=O)SCC(=O)O)c(C)nc1C,inactive
21,Cc1cc(=O)n2nc(N3CCCC3C(=O)NCCCN3CC(C)CC(C)C3)sc2n1 (centres undefined),-18.1 (active)
22,COc1ccc(NC(=O)CSc2nc(NS(=O)(=O)c3ccc(C)cc3)cc(=O)[nH]2)cc1,inactive
23,Cn1nccc1NS(=O)(=O)c1ccc(F)cc1,inactive
24,Cc1nc(SCC(=O)NC2CCCC2)[nH]c(=O)c1C,inactive
25,NS(=O)(=O)c1ccc(N=Cc2ccc(Br)s2)cc1,inactive

row,SMILES,B-score
1,Cc1cnc(CN(C)C(=O)CC2C(=O)NCCN2Cc2cccc(F)c2F)[nH]1 (centres undefined),inactive
2,COc1ccc(-n2c(SCC(=O)NCc3cccs3)nnc2-c2ccoc2C)cc1,inactive
3,N#Cc1c(NC(=O)CCCN2C(=O)c3ccccc3C2=O)oc(-c2ccccc2)c1-c1ccccc1,-21.8 (active)
4,CC(C)N(Cc1ccccc1)C(=O)COC(=O)c1cnccn1,inactive
5,CCn1c(Cc2ccccc2)nnc1SCc1nc2ccccc2c(=O)[nH]1,inactive
6,CCOc1ccc(N(CC(=O)NC2CCCCCC2)S(=O)(=O)c2c(C)[nH]c(=O)[nH]c2=O)cc1,inactive
7,COc1ccc(C(=O)OCC(=O)NCC2CCCCC2)cc1S(=O)(=O)N1CCCc2ccccc21,inactive
8,FC(F)(F)c1cccc(NC(=S)Nc2cccc(Cl)c2)c1,-5.69 (active)
9,Cc1ccc(-c2csc(C(C#N)=C(O)CN3CCN(C(=O)c4ccco4)CC3)n2)cc1,inactive
10,Cc1cc(C)cc(NC(=O)CN2C(=O)c3ccccc3C2=O)c1,inactive
11,O=C(COC(=O)c1cc[n+]([O-])cc1)Nc1ccc(Cl)c(C(F)(F)F)c1,inactive
12,O=C(c1ccc2c(c1)C(=O)N(c1ccc(Cl)cc1)C2=O)N1CCN(c2ccccn2)CC1,inactive
13,COc1ccc(S(=O)(=O)N2CCCC2)c(C)c1C,inactive
14,CSc1ccc(CNCCN2CCOCC2)cc1,-9.5 (active)
15,CCCCN1CCNC1=S,inactive
16,COc1ccccc1N1CCN(C(=O)c2ccc(Cl)c(S(=O)(=O)N3CCCC3)c2)CC1,inactive
17,Oc1cc2c(cc1O)CN(C(=S)NCCc1ccc(Cl)cc1)CCC2,inactive
18,C/C(=N\NC(=O)c1cccnc1)c1ccc(-n2ccnc2)cc1,inactive
19,O=C(NCCN1CCOCC1)c1cccc(S(=O)(=O)Nc2ccc(F)cc2)c1,inactive
20,NC(=O)c1ccc(NC(=O)COC(=O)c2c3c(nc4ccccc24)/C(=C\c2ccc4c(c2)OCO4)CCC3)cc1,-6.02 (active)
21,O=C(CN1CCCSc2ccccc21)N1CCN(S(=O)(=O)c2cccc(F)c2)CC1,-45.3 (active)
22,Cc1c(C(=O)NNC(=O)c2ccncc2)oc2ccccc12,inactive
23,CCn1c(SCC(=O)Nc2ccccc2F)nc2c(c1=O)SC(C)C2 (centres undefined),inactive
24,Cc1ccc(Cl)cc1N1CCN(C(=O)c2cccc3c(=O)c(C)c(-c4ccccc4)oc23)CC1,inactive
